The list is not random: actives were taken first. Their share in the collection is about 12%.
Pf growth 48h: P. falciparum growth inhibition at 48 hours (one generation). hit rate 5.9% among 310,000. Potency, µM (top dose mostly 28.7 µM), inactives show at the top dose activity change, negative = inhibition, usual class: inhibitors. P. falciparum luciferase growth in erythrocytes, 48 h; further: on the % scale 0 is the no-effect control and ±100 the full control effect
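Compounds are pin-transferred into medium, infected erythrocytes (2% hematocrit, 0.1% parasitemia final) are added, and plates sit one parasite generation at 37 C in 5% CO2. Detection reagent is then added and luminescence measured.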
Pf growth 96h: inhibits malaria parasite growth, 96 h; Potency, µM (titrated, usually from 28.7 µM), for inactives: at the highest dose activity change, negative = inhibition, usual class: inhibitors; AID 504834; P. falciparum luciferase reporter growth, 96 h; hit rate 6.9% among 320,000; further: on the % scale 0 is the no-effect control and ±100 the full control effect
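Two-generation exposure (96 h) targets delayed-death phenotype. Reporter parasites carrying integrated firefly luciferase, in red cells at 2% hematocrit and 0.05% parasitemia final, kept at 37 C, 5% CO2; luminescence loss indicates inhibition.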
SARS PLP yeast: SARS-CoV PLP inhibition in yeast; S. cerevisiae expressing SARS-CoV PLpro, growth rescue; Potency, µM (doses to about 32.9 µM), without a hit: at the highest dose activity, positive = growth rescue, hits mostly activators; hit rate 0.19% among 330,000; AID 485353; calls by dose curve; further: 0% is about no effect; nearly all actives have a fitted effect of over 55% in size
AmpC inh no detg: AmpC beta-lactamase inhibition without detergent | P00811 | AmpC nitrocefin hydrolysis, absorbance 480 nm, 0.0001% Triton | Potency, µM (top dose mostly 57.1 µM), inactives show top-dose activity change, negative = inhibition, hits mostly inhibitors | hit rate 0.52% among 330,000 | AID 485341;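 further: plate controls were no compound for no effect and no enzyme for full effect; nearly all actives have a fitted effect of over 20% in size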
Target sequence (P00811 whole entry, looked up): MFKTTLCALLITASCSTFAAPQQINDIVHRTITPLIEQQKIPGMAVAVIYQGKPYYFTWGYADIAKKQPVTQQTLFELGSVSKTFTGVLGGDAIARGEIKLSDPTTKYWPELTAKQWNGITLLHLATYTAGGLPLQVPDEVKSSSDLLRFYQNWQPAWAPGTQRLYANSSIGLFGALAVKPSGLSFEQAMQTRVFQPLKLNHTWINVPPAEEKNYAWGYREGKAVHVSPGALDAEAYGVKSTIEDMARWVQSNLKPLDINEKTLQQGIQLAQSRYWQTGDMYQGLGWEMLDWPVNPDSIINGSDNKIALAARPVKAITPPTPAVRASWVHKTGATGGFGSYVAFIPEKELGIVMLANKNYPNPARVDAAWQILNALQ
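20 mM phosphate pH 7.0 + 0.01% (detergent screen) or 0.0001% Triton X-100; 5.3 nM AmpC reagent; cpd preinc 15 min RT; nitrocefin (800 uM stock) to start; A480 q20 s × 4 min; Activity was normalised to no-enzyme and no-compound control wells.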
AmpC inh detg: AmpC beta-lactamase inhibition with detergent present | P00811 | Potency, µM (highest dose often 114 µM), for the others: top-dose activity change, negative = inhibition, most hits filed as inhibitors | hit rate 0.041% among 370,000 | AmpC hydrolysis of nitrocefin, absorbance 480 nm, 0.01% Triton;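 further: 0% = no-compound wells and -100% = no-enzyme wells; nearly all actives have a fitted effect of over 25% in size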
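20 mM phosphate pH 7.0 + 0.01% (detergent screen) or 0.0001% Triton X-100; 5.3 nM AmpC reagent; cpd preinc 15 min RT; nitrocefin (800 uM stock) to start; A480 q20 s × 4 min; Activity was normalised to no-enzyme and no-compound control wells.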
Sm TGR inh: S. mansoni TGR enzyme inhibition; Q962Y6; hit rate 3% among 360,000; purified TGR, DTNB reduction, TNB absorbance 405 nm; Potency, µM (titrated, usually from 114 µM), for the others: at the highest dose activity change, negative = inhibition, hits mostly inhibitors; further: on the % scale 0 is the no-effect control and ±100 the full control effect; nearly all actives have a fitted effect of over 60% in size
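Kinetic colorimetric format: TGR-catalysed, NADPH-driven DTNB reduction monitored via TNB absorbance. Enzyme dispensed at 20 nM; compound exposure 15 min at room temperature before reaction start.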
Active calls of the source: *; ? = inconclusive; · = no result shown; [ ] = remark or other dose. Unless noted, the call rests on the fitted dose curve; in most records, active means well fitted curve in the direction sought with a large enough effect; inconclusive means small, poorly fitted or top-dose-only effect, or another doubt; inactive means no such curve, though single readings can be large; an effect the other way counts as inactive or inconclusive. Potency means the concentration at half of the fitted maximal effect.

SMILES	Pf growth 48h	Pf growth 96h	SARS PLP yeast	AmpC inh no detg	AmpC inh detg	Sm TGR inh
CCc1nc(C)cn1S(=O)(=O)c1ccc(Cl)c(Cl)c1OC	·	·	·	·	-4.1%	7.2%
O=c1[nH]c2cc3c(cc2cc1C(c1nnnn1C1CCCCC1)N1CCSCC1)OCCO3 (centres undefined)	13.1µM*	5.1%	14.8%	-32.3%	-12.5%	-21.1%
CCOc1ccc(C(=O)CCN2CCCCCC2)cc1	-4.2%	0.0%	-10.5%	-11.4%	-16.7%	0.316µM*
Cc1ccc(CCN2CC(C(=O)NCCCN3CCC(C)CC3)CC2=O)cc1 (centres undefined)	?	?	-1.6%	8.1%	-5.9%	4.6%
NC(CO)C(=O)NNCc1ccc(O)c(O)c1O (centres undefined)	-3.5%	4.8%	?	-27.2%	?	0.316µM*
CCCCCCCCOC(=O)CCn1[nH]c(=O)c2ccccc2c1=O	?	10.4µM*	-32.7%	-20.1%	?	8.3%
Cc1ccc(NC(=O)CSc2nnc(-c3ccco3)o2)c(C)c1	19.7%	17.5%	0.3%	-10.9%	-9.9%	·
COc1ccc(CCNC(=O)c2ccc(-c3ccc([N+](=O)[O-])cc3Cl)o2)cc1	14.2%	-63.1%	-20.5%	-28.9%	-12.5%	-9.9%
Cc1c(C(=O)O)oc2ccc3c(c12)C(O)CC(C)(C)O3 (centres undefined)	-8.7%	4.65µM*	0.6%	-25.7%	-7.5%	8.0%
CCOC(=O)c1c(-c2ccc(OC)cc2)csc1NC(=O)CCN1C(=O)c2ccccc2C1=O	-3.4%	?	2.4%	-41.0%	1.2%	7.6%
Cc1nc(Cl)nc(N(C)c2ccccc2)c1[N+](=O)[O-]	28.5%	44.3%	-1.1%	-30.8%	7.1%	4.47µM*
CCOC(=O)c1c(C)[nH]c(C)c1C(=O)COC(=O)/C=C/c1ccc(Cl)cc1	?	9.28µM*	-42.5%	-0.1%	-7.7%	-2.3%
CC1(C)C(=O)C=C[C@]2(C)[C@H]3CC[C@@]4(C)[C@H](c5ccoc5)OC(=O)[C@H]5O[C@]54[C@]3(C)[C@H](O)C[C@@H]12	11.7µM*	8.28µM*	-33.8%	23.4%	?	-3.5%
Cc1cccc(NC(=O)Cn2c(C)c(C#N)c3ccccc32)c1C	2.08µM*	·	-4.2%	-23.2%	-7.5%	4.6%
COc1cc2cc(CCOC(=O)c3ccc(C(F)(F)F)cc3)oc(=O)c2cc1OC	?	-20.4%	-5.9%	2.3%	5.2%	?
CCc1cccc(NC(=O)CSc2nncn3c2cc2sccc23)c1	·	·	·	·	-1.6%	-4.6%
COCC(=O)N1CCC(Oc2ccc(C(=O)N3CCCCC3COC)cc2)CC1 (centres undefined)	36.0%	77.9%	-0.2%	1.3%	3.6%	-12.7%
O=C(COc1ccccc1Cl)N1CCc2ccccc21	69.4%	5.5%	8.3%	-5.5%	-8.6%	-3.2%
O=C(O)c1ccc(CSc2nc3ccccc3[nH]2)cc1	-5.3%	?	-9.2%	-15.7%	0.0%	-9.9%
Cc1ccccc1Cc1c(C)nc2c(C(=O)NCc3ccc4c(c3)OCO4)cnn2c1C	?	?	5.8%	-16.7%	0.8%	0.7%
COc1ccc(C(NC(=O)CN2C(=O)NC3(CCc4ccccc43)C2=O)c2ccccc2)cc1 (centres undefined)	11.7µM*	?	-1.6%	-15.3%	-0.3%	-8.3%
Cc1cc(C)cc(OCc2ccc(C(=O)O)o2)c1	11.4%	26.1%	-3.6%	-6.6%	-14.1%	4.4%
CCOc1ccc(C(=O)Nc2ccc(-c3nc4ccccc4[nH]3)cc2)cc1[N+](=O)[O-]	1.85µM*	-18.1%	1.7%	-14.8%	-6.4%	-0.9%
Cc1cc(C)n(C(=O)CCC(=O)Nc2ccc(C)c(C)c2)n1	·	11.7µM*	12.3%	-1.8%	6.3%	-1.1%
COc1ccc(-c2ccn(-c3cccc(F)n3)n2)cc1	-12.9%	-43.3%	-3.2%	-27.4%	5.0%	28.2µM*
SMILES	Pf growth 48h	Pf growth 96h	SARS PLP yeast	AmpC inh no detg	AmpC inh detg	Sm TGR inh
N#Cc1nc(-c2ccccc2)oc1NCCCn1ccnc1	?	?	-1.1%	19.9%	1.7%	-4.2%[57.1 µM]
CCOC(=O)C1CCN(c2cc(=O)n(C3CCCCC3)c(=O)[nH]2)CC1	2.94µM*	52.9%	6.1%	-8.0%	-0.1%	4.4%
O=C(Nc1nc(-c2ccccc2)c(-c2ccccc2)o1)c1ccc(F)cc1	?	9.28µM*	-21.3%	-49.7%	-9.6%	-16.5%
Cc1cc(C)cc(NC(=O)C(OC(=O)c2ccc(NC(=O)CC#N)cc2)c2ccccc2)c1 (centres undefined)	10.4µM*	10.4µM*	11.1%	11.2µM*	-9.8%	-2.2%
COc1ccc(C)cc1N(C(=O)c1cccc(F)c1)c1nc2ccccc2s1	?	?	9.2%	-12.9%	-8.6%	3.0%
CCc1ccc2nc(/N=C(\N)NC(=O)c3ccccc3)nc(C)c2c1	9.28µM*	10.4µM*	-1.1%	12.0%	2.3%	6.3%
COc1ccc(F)cc1CN1CCN(c2cc(C)nc3c4c(C)cc(C)nc4nn23)CC1	14.7µM*	?	16.4%	102.6%	-12.1%	-31.2%
O=[N+]([O-])c1ccc(C=Nc2cccc3ccccc23)s1	?	35.6%	-5.2%	-30.3%	-13.6%	·
CCOC(=O)c1c(CN2CCOCC2)n(-c2ccccc2)c2cc(Br)c(O)c(CN(C)C)c12	13.1µM*	2.62µM*	5.3%	57.4%	1.7%	0.1%
CCn1cc(C=C2C(=O)N(C)C(=O)N(C)C2=O)c2ccccc21	-29.7%	0.117µM*	1.7%	-15.0%	-17.2%	-26.8%
CCCCCNC(=O)c1ccc2c(=O)n(CC3CCCO3)c(=O)[nH]c2c1 (centres undefined)	1.31µM*	8.6%	?	-6.7%	1.4%	10.2%
CN(Cc1ccc(O)cc1)C1CCCCC1	-3.6%	-12.8%	-2.1%	-20.3%	?	-8.8%
O=C1CC(c2cccc(O)c2)c2c(nc(SCc3ccccc3F)[nH]c2=O)N1 (centres undefined)	·	·	·	·	-5.1%	-5.7%
Brc1ccccc1CN1CCC(N2CCCCC2)CC1	-1.4%	0.6%	8.6%	-25.0%	6.7%	20.7%
NC(=O)C1CCN(c2nc(C3CC3)nc3c2nnn3Cc2ccccc2)CC1	13.1µM*	?	-9.9%	-0.2%	-3.5%	-18.9%
Cc1ccc2c(c1)c1c(c(=O)n(-c3ccccc3C)c(=O)n1CC(=O)NCCC1=CCCCC1)n2C	·	·	·	·	2.4%	-3.6%
O=S1(=O)CCN(Cc2ccc(Cl)c(C(F)(F)F)c2)CC1	22.5%	-5.4%	0.7%	0.5%	0.9%	·
